Data published in PubChem BioAssay (NCATS).
Records with an inconclusive call do not appear. The source made the active and inactive calls. Calls come from the whole dose curve; as a rule, active = well fitted inhibition curve with a large enough effect; inconclusive = small, poorly fitted or top-dose-only effect; inactive = no such curve, though single readings can be large or run the other way. Residues, ends and D or L forms follow the SMILES beside them. *: point of attachment. Cbz = O=C(OCc1ccccc1)*

experiment: BET inhibitor-based combinations targeting novel dependencies in MECOM-rearranged (r) AML: SET-2 cell line (AID 2202231); conditions: SET-2 AML cells viability, CellTiter-Glo luminescence, 48 h; viability: active compounds read low, series mostly up to about 46 µM; note: nearly all actives have a fitted effect of over 35% in size
Description: Ecotropic viral insertion site 1 (EVI1) is located on chromosome 3q26.2 as part of the MECOM (MDS and EVI1 complex) locus. Under normal hematopoiesis, EVI1 is a regulator of hematopoietic stem cell maintenance and self-renewal and EVI1 levels decrease as the cells differentiate. In approximately 5-10% of de novo acute myeloid leukemia (AML) EVI1 is aberrantly expressed, including Chromosomal inv(3)(q21;q26.2) or t(3;3)(q21;q26.2) alterations (MECOM-r) that account for about 50% of AML with EVI1 overexpression 31. AMLs with high levels of EVI1 have a poor prognosis and an overall survival time averaging between 10-14 months. EVI1 overexpression confers resistance in leukemia cells, highlighting the need to develop new targeted therapies for EVI1 overexpressing AMLs.
Here, we performed an unbiased chemical drug screening by evaluating the single agent activity of a collection of 2,480 oncology-focused, approved and investigational drugs (NCATS Mechanism Interrogation Plates, MIPE v5.0) against a panel of seven AML cell lines. These included four MECOM-r cell-lines (AML-191, AML-194, UCSD-AML1 and HNT-34) and three non-MECOM-r AMLs (MV4-11, OCI-AML3 and SET-2). Exploiting the mechanistic redundancy built in the library, we identified target-level sensitivities in MECOM-r AML cells and relative activity as compared to other AML subtypes.
A collection of 2480 mechanistically annotated dugs (MIPE v5.0) was used to screen four 3q26.2 rearranged AML cell lines and three non-3q26.2 rearranged AML cell lines. This library purposely exploits redundancy by including multiple inhibitors of key onco-targets, while simultaneously encompassing mechanistic diversity, targeting more than 800 distinct mechanisms of action. Briefly, cells were seeded in 5 uL of growth media using a Multidrop Combi dispenser into 1536 well white polystyrene tissue culture treated plates (Corning) at a density of 500cells/well. For each cell-line, for each of the 2480 drugs in MIPE v5.0 library, an 11-point dose curve was generated via a 1536 pin-tool. Plates were incubated for 48 hr at standard incubator conditions, covered by a stainless steel gasketed lid to prevent evaporation. Cell viability was determined by luminescence based, Cell Titer Glo assay (Promega). In detail, 3 uL of Cell Titer Glo were added to each well and plates were incubated at room temperature for 15 min with a stainless-steel lid in place. Luminescence readings were taken using a Viewlux (PerkinElmer) with a 2 s exposure time per plate. Compound dose-response curves were normalized to DMSO and empty well controls on each plate. Quantitative drug activity data from dose-response curves was determined utilizing area Under the Curve (AUC) and Z-transformed AUC (Z-AUC, a mean-centering transformation applied to each individual cell-line screened).
Potency is the fitted concentration of half-maximal effect.

| SMILES | viability | Potency |
| --- | --- | --- |
| COc1ccc(-c2oc3c(CC=C(C)C)c(O)cc(O)c3c(=O)c2O)cc1 | 97% (inactive) | – |
| CCCCCCCCCCCCc1ccc(S(=O)(=O)Nc2nncs2)cc1 | 118% (inactive) | – |
| C[C@@H]1CN(CC(=O)Nc2ccc3c(c2)Cc2cccc(-c4cc(=O)cc(N5CCOCC5)o4)c2S3)C[C@H](C)O1 | 86.1% (inactive) | – |
| O=C(NC(Cc1cc(=O)[nH]c2ccccc12)C(=O)O)c1ccc(Cl)cc1 (stereo not given) | 120% (inactive) | – |
| CCc1cccc2c3c([nH]c12)[C@@](CC)(CC(=O)O)OCC3 | 112% (inactive) | – |
| C=C1C[C@@]2(O)O[C@@]3(C[C@H]2C(C)C)[C@@H](C)CC[C@@H]13 | 112% (inactive) | – |
| COc1ccc2c3n(c(=NC(=O)c4cccnc4)nc2c1OC)CCN3 | 112% (inactive) | – |
| CC[N+](CC)(CC)CCOc1cccc(OCC[N+](CC)(CC)CC)c1OCC[N+](CC)(CC)CC | 113% (inactive) | – |
| CCCCC(=O)O[C@]1(C(=O)CO)[C@@H](C)C[C@H]2[C@@H]3CCC4=CC(=O)C=C[C@]4(C)[C@@]3(F)[C@@H](O)C[C@@]21C | 109% (inactive) | – |
| Cc1cc(C(C)(C)C)c(O)c(C)c1CC1=NCCN1 | 118% (inactive) | – |
| Cc1ccc(C(N)=O)cc1Nc1nccc(-c2cn(C(C)C)c3cnccc23)n1 | – | 7.42 µM (active) |
| CC1=C(C(=O)Nc2cc3cn[nH]c3cc2F)C(c2ccc(C(F)(F)F)cc2)CC(=O)N1 (stereo not given) | 110% (inactive) | – |
| COc1cc(F)c(C(C)C)cc1-c1ccc(C(F)(F)F)cc1CN1C(=O)O[C@H](c2cc(C(F)(F)F)cc(C(F)(F)F)c2)[C@@H]1C | 105% (inactive) | – |
| Cn1c(CNc2ccc(C(=N)N)cc2)nc2cc(C(=O)N(CCC(=O)O)c3ccccn3)ccc21 | 116% (inactive) | – |
| CC(=O)NC[C@H]1CN(c2ccc(N3CCOCC3)c(F)c2)C(=O)O1 | 105% (inactive) | – |
| O=c1c(-c2ccc(O)cc2)coc2cc(O)ccc12 | 112% (inactive) | – |
| C[C@]12C=CC(=O)C=C1CC[C@@H]1[C@@H]2[C@@H](O)C[C@@]2(C)[C@H]1CC[C@]2(O)C(=O)CO | 103% (inactive) | – |
| CN[C@H]1CCc2cc(OC)c(OC)c(OC)c2-c2ccc(OC)c(=O)cc21 | – | 0.186 µM (active) |
| Cc1cc(Nc2nc(N[C@@H](C)c3ncc(F)cn3)ncc2Cl)n[nH]1 | – | 1.48 µM (active) |
| CN1CCC(COc2cnc(-c3cccc(Cn4nc(-c5cccc(C#N)c5)ccc4=O)c3)nc2)CC1 | 115% (inactive) | – |

| SMILES | viability | Potency |
| --- | --- | --- |
| CC(C)Cn1cnc2c(N)nc3ccccc3c21 | 101% (inactive) | – |
| FC(F)(F)c1ccc(Nc2nc(-c3c(C(F)(F)F)nc4ccccn34)cs2)cc1 | – | 0.833 µM (active) |
| NC(=O)c1ncn([C@@H]2O[C@H](CO)[C@@H](O)[C@H]2O)n1 | – | 20.9 µM (active) |
| CC(C)C[C@@H](C=O)NC(=O)[C@H](CC(C)C)NC(=O)[C@H](CC(C)C)NC(=O)OCc1ccccc1 (Cbz-Leu-Leu-Leu-aldehyde) | – | 1.48 µM (active) |
| FC(F)c1nc2ccccc2n1-c1nc(N2CCOCC2)nc(N2CCOCC2)n1 | – | 3.72 µM (active) |
| CNC(=O)c1cccc(-c2ccc3c(N4CCOC[C@@H]4C)nc(N4CCOC[C@@H]4C)nc3n2)c1 | – | 0.59 µM (active) |
| C/C=C/C(=O)N(CC)c1ccccc1C | 107% (inactive) | – |
| CCCc1c(OCCCOc2ccc(OCC(=O)O)cc2)ccc(C(C)=O)c1O | 119% (inactive) | – |
| COc1ccc2[nH]cc(CCNC(C)=O)c2c1 | 124% (inactive) | – |
| NC(=NCCCCCCN=C(N)N=C(N)Nc1ccc(Cl)cc1)N=C(N)Nc1ccc(Cl)cc1 | – | 26.3 µM (active) |
| CNC[C@H](O)[C@@H](O)[C@H](O)[C@H](O)CO | 121% (inactive) | – |
| O=C(NCC1CN(c2ccc(N3CCOCC3=O)cc2)C(=O)O1)c1ccc(Cl)s1 (stereo not given) | 94.7% (inactive) | – |
| Cc1cn2cc(C(=O)N(C)CCO)cc(N[C@@H]3CCOc4cccc(C)c43)c2n1 | 112% (inactive) | – |
| Cc1ccc(NC(=O)Nc2cc(C(F)(F)F)ccc2F)cc1Nc1ccc2c(c1)NC(=O)/C2=C\c1ccc[nH]1 | – | 23.5 µM (active) |
| O=C1NCCc2[nH]c(-c3ccncc3)cc21 | – | 3.72 µM (active) |
| O=NN(CCCl)C(=O)NCCCl | 104% (inactive) | – |
| CN(N=O)C(=O)N[C@@H]1[C@@H](O)[C@H](O)[C@@H](CO)O[C@@H]1O | 101% (inactive) | – |
| C[C@@H](NCCCc1cccc(C(F)(F)F)c1)c1cccc2ccccc12 | – | 23.5 µM (active) |
| COc1ccc2c(c1)CC[C@@H](CN(C)CC(=O)O)[C@H]2c1ccccc1 | 116% (inactive) | – |
| Cc1ccc(CN2CCNCC2)cc1NC(=O)CNc1ccc(F)c(F)c1 | 115% (inactive) | – |
